Data on 21 molecules can be found in PubChem BioAssay (EPA / NIEHS).

Common to all, as to conditions: mRNA level, 48 h; actives raise or lower the signal
Read-out in test [1]: NAD(P)H dehydrogenase [quinone] 1 (NQO1), NQO1 (gene 1728)
Briefly: LTEA_HepaRG_NQO1: Life Technologies and Expression Analysis (LTEA) Assay for NAD(P)H dehydrogenase [quinone] 1 (NQO1) using HepaRG (AID 2283526). Summed up: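 Differentiated human HepaRG cells in serum-free induction medium, dosed in duplicate for 48 h at 8 half-log concentrations up to 100 uM in 0.5% DMSO. NQO1 mRNA by qRT-PCR normalized to ACTB, GAPDH, POLR2A; bidirectional fit versus DMSO baseline.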

Read-out in test [2]: Nuclear factor erythroid 2-related factor 2 (Homo sapiens) (UniProt Q16236)
Briefly: LTEA_HepaRG_NFE2L2: Life Technologies and Expression Analysis (LTEA) Assay for Nuclear factor erythroid 2-related factor 2 (NFE2L2) Transcription Factor using HepaRG (AID 2283527).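 As to outcome: TaqMan qRT-PCR transcript level normalised to ACTB GAPDH and POLR2A housekeeping genes.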 Summed up: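 Differentiated human HepaRG cells, serum-free induction medium, exposed 48 h in duplicate to eight half-log concentrations up to 100 uM in 0.5% DMSO. NFE2L2 mRNA by Fluidigm TaqMan qRT-PCR, normalised to ACTB, GAPDH, POLR2A; bidirectional change versus DMSO.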

Read-out in test [3]: succinate dehydrogenase complex iron sulfur subunit B (SDHB), SDHB (gene 6390)
Kind of test: LTEA_HepaRG_SDHB: Life Technologies and Expression Analysis (LTEA) Assay for succinate dehydrogenase complex iron sulfur subunit B (SDHB) using HepaRG (AID 2283528). Put shortly:
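HepaRG cells (~100,000/well, plated 48 h) exposed in duplicate for 48 h in serum-free induction medium to 8-point half-log series from 100 uM in 0.5% DMSO; mRNA by qRT-PCR normalised to ACTB, GAPDH, POLR2A; bidirectional fit versus DMSO.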

Read-out in test [4]: Signal transducer and activator of transcription 3 (Homo sapiens) (UniProt P40763)
Kind of test: LTEA_HepaRG_STAT3: Life Technologies and Expression Analysis (LTEA) Assay for Signal transducer and activator of transcription (STAT3) using HepaRG (AID 2283529). Summed up: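 Differentiated HepaRG cells, serum-free induction medium, dosed 48 h in duplicate, 8 half-log concentrations from 100 uM in 0.5% DMSO. STAT3 mRNA by qRT-PCR, normalised to ACTB, GAPDH, POLR2A; bidirectional fit versus DMSO.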

Read-out in test [5]: solute carrier (SLCO1B1), SLCO1B1 (gene 10599)
Kind of test: LTEA_HepaRG_SLCO1B1: Life Technologies and Expression Analysis (LTEA) Assay for solute carrier (SLCO1B1) using HepaRG (AID 2283530). Summed up: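 SLCO1B1 transcript read by qRT-PCR (Fluidigm arrays), normalized to three housekeeping genes, after 48 h chemical exposure of HepaRG cells; bidirectional concentration-response fitting versus 0.5% DMSO baseline. Eight-point half-log series, maximum 100 uM.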

Read-out in test [6]: sulfotransferase 2A1 (SULT2A1), SULT2A1 (gene 6822)
Kind of test: LTEA_HepaRG_SULT2A1: Life Technologies and Expression Analysis (LTEA) Assay for sulfotransferase 2A1 (SULT2A1) using HepaRG (AID 2283531). Summed up:
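HepaRG, 48 h chemical exposure, 8-pt half-log curve from 100 uM in 0.5% DMSO, duplicates. Readout: TaqMan qRT-PCR of SULT2A1 mRNA, housekeeping-normalized. Bidirectional fit vs DMSO baseline.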

Read-out in test [7]: Transforming Growth Factor (TGFA), TGFA (gene 7039)
Briefly: LTEA_HepaRG_TGFA: Life Technologies and Expression Analysis (LTEA) Assay for Transforming Growth Factor (TGFA) using HepaRG (AID 2283532). Summed up: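 Differentiated HepaRG cells exposed 48 hours in serum-free induction medium, 0.5% DMSO vehicle, 8-point half-log series from 100 uM, in duplicate. TGFA mRNA by TaqMan qRT-PCR, normalised to ACTB, GAPDH, POLR2A; bidirectional fit versus DMSO.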

Read-out in test [8]: Transforming Growth Factor (TGFB1), TGFB1 (gene 7040)
Kind of test: LTEA_HepaRG_TGFB1: Life Technologies and Expression Analysis (LTEA) Assay for Transforming Growth Factor (TGFB1) Transporter using HepaRG (AID 2283533). Put shortly:
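qRT-PCR readout of TGFB1 transcript in HepaRG lysates, normalized to three housekeeping genes; gain or loss of signal fitted relative to 0.5% DMSO vehicle. Exposure: 48 h, 8-point curve from 100 uM, duplicate wells.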

Read-out in test [9]: Tumor necrosis factor receptor 1 (TNFRSF1A), TNFRSF1A (gene 7132)
Briefly: LTEA_HepaRG_TNFRSF1A: Life Technologies and Expression Analysis (LTEA) Assay for Tumor necrosis factor receptor 1 (TNFRSF1A) using HepaRG (AID 2283535). Summed up: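 HepaRG, 48 h plating then 48 h chemical exposure, serum-free induction media; 8-pt CRC from 100 uM, half-log, 0.5% DMSO vehicle, duplicates. Readout: TaqMan qRT-PCR (Fluidigm), housekeeping-gene normalized; bidirectional fit vs DMSO.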

Read-out in the next test: TIMP1, TIMP1 (gene 7076)
Kind of test: LTEA_HepaRG_TIMP1: Life Technologies and Expression Analysis (LTEA) Assay for TIMP1 using HepaRG (AID 2283534).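 Also: TaqMan qRT-PCR signal normalized to ACTB GAPDH and POLR2A housekeeping genes.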 Put shortly: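 HepaRG, 48 h exposure, 8-pt half-log series from 100 uM in 0.5% DMSO, duplicates; TIMP1 transcript by Fluidigm qRT-PCR, housekeeping-normalized; bidirectional curve fit vs DMSO baseline.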

Usually AC50 stands for the concentration at which the activity in the assay is half-maximal.

The source made the active and inactive calls. The calls were made as follows: active = hit-call score of the fitted dose curve at least 0.9, where 1 is the maximum; inactive = score below 0.9.

Chain of Signal transducer and activator of transcription 3 (Homo sapiens) (P40763 whole entry, looked up): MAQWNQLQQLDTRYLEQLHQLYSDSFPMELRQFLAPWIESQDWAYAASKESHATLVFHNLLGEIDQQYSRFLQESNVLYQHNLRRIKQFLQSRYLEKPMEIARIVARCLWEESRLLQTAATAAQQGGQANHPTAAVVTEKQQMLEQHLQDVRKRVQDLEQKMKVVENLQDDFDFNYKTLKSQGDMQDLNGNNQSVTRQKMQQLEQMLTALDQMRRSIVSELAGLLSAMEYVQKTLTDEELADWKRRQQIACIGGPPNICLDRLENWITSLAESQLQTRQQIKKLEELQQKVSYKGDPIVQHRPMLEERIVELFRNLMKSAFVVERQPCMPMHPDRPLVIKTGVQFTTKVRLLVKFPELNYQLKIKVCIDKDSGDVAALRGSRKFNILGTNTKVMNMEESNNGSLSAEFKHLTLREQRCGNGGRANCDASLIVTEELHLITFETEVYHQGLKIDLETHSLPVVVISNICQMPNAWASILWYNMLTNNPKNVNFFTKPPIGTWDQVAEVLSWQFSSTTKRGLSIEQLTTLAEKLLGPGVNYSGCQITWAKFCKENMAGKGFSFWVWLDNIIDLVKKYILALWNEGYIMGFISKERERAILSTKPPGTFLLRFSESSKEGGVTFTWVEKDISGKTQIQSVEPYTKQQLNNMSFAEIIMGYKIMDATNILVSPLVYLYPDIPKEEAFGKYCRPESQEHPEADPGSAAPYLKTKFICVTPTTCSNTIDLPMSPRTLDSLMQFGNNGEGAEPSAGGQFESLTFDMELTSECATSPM
Chain of Nuclear factor erythroid 2-related factor 2 (Homo sapiens) (Q16236 whole entry, looked up): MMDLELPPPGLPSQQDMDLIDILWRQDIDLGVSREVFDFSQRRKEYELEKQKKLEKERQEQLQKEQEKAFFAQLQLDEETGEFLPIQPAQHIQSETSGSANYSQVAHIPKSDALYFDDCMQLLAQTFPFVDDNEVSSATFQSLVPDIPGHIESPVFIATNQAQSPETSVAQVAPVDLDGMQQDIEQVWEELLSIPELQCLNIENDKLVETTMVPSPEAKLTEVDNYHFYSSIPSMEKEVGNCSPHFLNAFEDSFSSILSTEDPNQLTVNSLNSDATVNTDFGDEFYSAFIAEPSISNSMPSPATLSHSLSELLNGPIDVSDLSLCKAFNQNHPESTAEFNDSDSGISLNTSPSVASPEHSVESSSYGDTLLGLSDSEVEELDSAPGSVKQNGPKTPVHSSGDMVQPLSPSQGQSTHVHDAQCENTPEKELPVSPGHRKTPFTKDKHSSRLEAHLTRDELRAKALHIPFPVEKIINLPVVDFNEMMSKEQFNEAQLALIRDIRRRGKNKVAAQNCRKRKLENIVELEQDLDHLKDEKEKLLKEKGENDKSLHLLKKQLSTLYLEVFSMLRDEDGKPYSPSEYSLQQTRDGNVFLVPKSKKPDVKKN

On to `Oc1ccc2ccccc2c1N=Nc1ccccc1`, for which the molecule was classed as inactive in test [1], in test [3], in [7], in test [8] and in [9]. The AC50 was 1.5 µM (active) in [2], 16.2 µM (active) in test [4], 11.4 µM (active) in [5] and 4.89 µM (active) in [6].

Turning to `CCc1c(C(=O)NN2CCCCC2)nn(-c2ccc(Cl)cc2Cl)c1-c1ccc(Br)cc1`, the AC50 is 80.1 µM (active) in test [1]; 72.4 µM (active) in test [2]; 36.9 µM (active) in [5]; 37.4 µM (active) in test [6]; 55.3 µM (active) in [7]; 13.2 µM (active) in [8]. The result in test [3], in [4] and in test [9] was inactive.

As for `Cc1oc(-c2ccccc2)nc1CCOc1cccc2c1ccn2CCC(=O)O`, the outcome in [1] is “inactive”; in test [3], “inactive”; in [4], “inactive”; in the test with TIMP1, TIMP1 (gene 7076), “inactive”; in test [9], “inactive”. Also, the AC50 in [2] is 74.8 µM (active); in [5] it was 82.4 µM (active); in test [6] it was 90.5 µM (active); in test [7] it was 50 µM (active); in test [8], 16.9 µM (active).

As for `NC(=O)Cn1c(=O)cc(CCN2CCN(c3nccc4sccc34)CC2)c2ccc(F)cc21`, the molecule was called inactive in test [1], in [2], in [3], in test [4], in test [5] and in test [6]. Also, the outcome was “inactive” in [7]; “inactive” with TIMP1, TIMP1 (gene 7076); “inactive” in test [9]. Also, the AC50 in test [8] was 39.1 µM (active).

Take `CCCCc1ccc2c(n1)[C@@H](c1ccc(OC)cc1C[C@H](C)C(=O)O)[C@H](C(=O)O)[C@H]2c1ccc2c(c1)OCO2`: the molecule was classed as inactive in [1], in [2], in [3], in test [4], in [5] and in test [6]. The outcome in test [7] is “inactive”; in test [8] it was “inactive”; with TIMP1, TIMP1 (gene 7076), “inactive”; in [9], “inactive”.

Turning to `Cc1ccc(N(C)C)cc1`, the molecule was called inactive in test [1], in [2], in test [3], in [4], in test [5] and in [6]. Moreover, the outcome is “inactive” in test [7]; “inactive” in [8]; “inactive” with TIMP1, TIMP1 (gene 7076); “inactive” in test [9].

On to `CCCCCCCCCCC`, for which the result in [1], in [2], in test [3], in [4], in test [5] and in test [6] was inactive. Moreover, the outcome was “inactive” in [7]; “inactive” in test [8]; “inactive” with TIMP1, TIMP1 (gene 7076); “inactive” in test [9].

On to `CCCCCCCCCCCCCCCCCC(=O)O`, for which the molecule was classed as inactive in test [1], in test [2], in [3], in test [4], in test [5] and in [6]. The call in [7], in [8] and in test [9] was inactive.

On to `FC(F)(F)C(F)(F)C(F)(F)C(F)(F)C(F)(F)C(F)(F)CCI`, for which the molecule was classed as inactive in test [1], in test [2], in [3], in [4], in [5] and in [6]. Further, the outcome was “inactive” in test [7]; “inactive” in [8]; “inactive” with TIMP1, TIMP1 (gene 7076); “inactive” in test [9].

For `Cc1nc(C)nc(N2C[C@@H](C)N(c3ccnc([C@@H](C)O)n3)[C@@H](C)C2)n1`, the molecule was classed as inactive in [1], in test [2], in test [3], in test [4], in [5] and in [6]. For the same molecule, the molecule was called inactive in [7], in test [8] and in test [9].

With `C[Si]1(C)O[Si](C)(C)O[Si](C)(C)O[Si](C)(C)O1`, the outcome in test [1], in test [2], in [3], in test [4], in test [5] and in test [6] was inactive. The outcome in test [7], in [8] and in test [9] was inactive.

`CCCc1cc(=O)[nH]c(=S)[nH]1`: the outcome in [1], in [2], in [3], in test [4], in test [5] and in [6] was inactive. In addition, the outcome is “inactive” in test [7]; “inactive” in test [8]; “inactive” in the test with TIMP1, TIMP1 (gene 7076); “inactive” in test [9].

Turning to `COC(=O)c1ccc(O)cc1`, the call in test [1], in test [2], in test [3], in test [4], in test [5] and in test [6] was inactive. In addition, the outcome in test [7] is “inactive”; in test [8], “inactive”; with TIMP1, TIMP1 (gene 7076), “inactive”; in test [9], “inactive”.

As to `CCOC(=O)C(C)(C)Oc1ccc(Cl)cc1`, the molecule was classed as inactive in test [1], in test [2], in test [3], in [4], in [5] and in test [6]. Further, the molecule was classed as inactive in test [7], in test [8] and in test [9].

Regarding `NCC1(Cc2noc(=O)[nH]2)CCCCC1`, the call in [1], in test [2], in test [3], in [4], in test [5] and in test [6] was inactive. In addition, the outcome in [7] is “inactive”; in test [8] it was “inactive”; with TIMP1, TIMP1 (gene 7076), “inactive”; in test [9], “inactive”.

As for `COc1cc(C=O)ccc1O`, the molecule was called inactive in [1], in [2], in test [3], in [4], in [5] and in [6]. The result in [7], in test [8] and in [9] was inactive.

In the case of `COc1ccc(C)cc1N`, the molecule was called inactive in test [1], in test [2], in [3], in test [4], in test [5] and in test [6]. Moreover, the molecule was called inactive in [7], in [8] and in test [9].

As to `CC(=O)Oc1ccccc1C(=O)O`, the result in [1], in test [2], in test [3], in test [4], in test [5] and in test [6] was inactive. In addition, the call in [7], in [8] and in test [9] was inactive.

With `Nc1nc(N)c2nc(CNc3ccc(C(=O)N[C@@H](CCC(=O)O)C(=O)O)cc3)cnc2n1`, the molecule was called inactive in test [1], in test [2], in test [3], in test [4], in test [5] and in test [7]. The result in test [8] and in test [9] was inactive. In addition, in [6], the AC50 is 0.0974 µM (active).

Take `O=[N+]([O-])C(CO)(CO)CO`: the molecule was classed as inactive in test [1], in test [3], in [4], in test [5], in test [6] and in test [7]. Also, the outcome in test [8] was “inactive”; with TIMP1, TIMP1 (gene 7076), “inactive”; in test [9] it was “inactive”.

With `CCCCOC(=O)CCCCCCCCC(=O)OCCCC`, the call in test [1], in test [2], in test [3], in test [4], in [5] and in test [6] was inactive. Besides, the outcome in test [7], in test [8] and in test [9] was inactive.
